IkB signaling: inhibitors of IkB signaling in ABC-DLBCL cells | 110,000 tested, 0.04% active | Potency, µM (highest dose often 57.1 µM), inactives show at the top dose IkBa stabilization activation | ABC-DLBCL IkBa-CBG/CBR dual luciferase ratio, 4 h; response scale: scaled: untreated 0%, proteasome inhibitor 100%; active = well fitted curve in the direction sought with a large enough effect in the signal ratio, not every such curve was filed as active; inconclusive = small, poorly fitted or top-dose-only effect, or a change in a side signal; the % refers to the signal ratio;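 also: the direction sought is a rising ratio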
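In this assay, an IκBα–CBG68 fusion accumulates when IKK-driven degradation is blocked; native CBR normalizes for cell number. OCI-Ly3 cells were treated 4 h with compound and doxycycline, then green and red light read after Chroma-Glo addition.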
p53ts 39C tox: p53ts cell cytotoxicity, nonpermissive temperature; H1299-p53A138V viability at 39C, ATP luminescence, 24 h; Potency, µM (highest dose often 46.1 µM), for inactives: top-dose activity change, negative = cell killing, usual class: cytotoxic; 130,000 tested, 1.5% active; AID 902; also: % is scaled to controls: 0 for no effect and ±100 for the full control effect; nearly all actives have a fitted effect of over 55% in size
FLuc inh: inhibitors of firefly luciferase | purified firefly luciferase, luminescence, 8 min | Potency, µM (doses to about 57.1 µM), for the others: at the top dose activity change, negative = inhibition, most hits filed as inhibitors | 72,000 tested, 2.2% active; also: % is scaled to controls: 0 for no effect and ±100 for the full control effect; nearly all actives have a fitted effect of over 40% in size
Target sequence (P08659 whole entry, looked up): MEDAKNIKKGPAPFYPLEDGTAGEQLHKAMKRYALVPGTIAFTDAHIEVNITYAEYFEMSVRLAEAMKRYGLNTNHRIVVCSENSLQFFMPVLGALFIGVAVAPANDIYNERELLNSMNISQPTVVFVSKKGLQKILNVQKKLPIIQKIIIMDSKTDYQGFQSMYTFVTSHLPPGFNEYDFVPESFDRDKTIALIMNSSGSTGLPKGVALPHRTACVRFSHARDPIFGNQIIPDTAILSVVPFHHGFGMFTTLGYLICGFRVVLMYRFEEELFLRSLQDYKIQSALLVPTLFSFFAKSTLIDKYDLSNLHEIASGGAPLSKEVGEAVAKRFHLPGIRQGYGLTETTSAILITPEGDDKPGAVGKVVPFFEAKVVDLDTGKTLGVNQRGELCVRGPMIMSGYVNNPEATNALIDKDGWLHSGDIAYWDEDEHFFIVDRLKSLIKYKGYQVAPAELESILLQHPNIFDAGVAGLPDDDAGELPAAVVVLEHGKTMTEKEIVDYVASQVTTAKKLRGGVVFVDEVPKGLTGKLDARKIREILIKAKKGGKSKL
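Inhibition of light generation by firefly luciferase from ATP and luciferin was profiled with concentration-response curves per sample, ATP held at 10 uM within the enzyme's linear range. Plates were read by luminescence after an 8-minute ambient incubation.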
Imprint erasure: induces erasure of genomic imprints in mouse ES cells; AID 1948; Potency, µM (titrated, usually from 60.7 µM), for the others: at the top dose activity change, positive = activation, most hits filed as activators; mouse ES Peg3-LacZ reporter, beta-gal luminescence, 40 h; 110,000 tested, 0.02% active
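Imprint erasure is scored as LacZ activity from the silenced maternal Peg3 allele in feeder-free female ES cells cultured 40 h with LIF. Luminescence is normalized to in-plate negative controls and fitted to the Hill equation.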
p53ts 32C tox: kills p53ts cells at the permissive temperature; H1299-p53A138V at 32C, ATP luminescence viability, 24 h; Potency, µM (titrated, usually from 46.1 µM), without a hit: top-dose activity change, negative = cytotoxicity, most hits filed as cytotoxic; 130,000 tested, 0.93% active; AID 924;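 also: 0% = DMSO and -100% = full killing by reference compound; nearly all actives have a fitted effect of over 55% in size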
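Cells: H1299 p53ts (A138V), 600/well, pre-incubated 16–30 h at 37C. Cpd up to 46 uM, 24 h, 32C. Readout: ATPlite luminescence, 20 min RT. Normalization: DMSO vs tamoxifen 100 uM. AC50 by Hill equation.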
An asterisk follows results filed as active; ? = inconclusive; / = no result given; [ ] = remark or other dose. A selection: hits, their analogues and other compounds. The true share with any hit is near 2.4%. Unless noted, calls follow the shape of the dose curve; as a rule, active = well fitted curve in the direction sought with a large enough effect; inconclusive = small, poorly fitted or top-dose-only effect, or another doubt; inactive = no such curve, though single readings can be large; an effect the other way counts as inactive or inconclusive. Potency is read from the fitted curve at half-maximal effect.

SMILES	IkB signaling	p53ts 39C tox	FLuc inh	Imprint erasure	p53ts 32C tox
COc1ccc(Cl)cc1C(=O)Nc1ccc2c(c1)OCO2	-1%	?	13µM*	-15%	?
O=C(NCCc1cccs1)c1ccc(Cn2c(SCc3ccc(F)cc3)nc3cccnc32)cc1	?	16µM*	/	-13%[10.9 µM]	13µM*
CCc1nc2nc(C)cc(Nc3cc(C)ccc3C)n2n1	-1%	2%	/	-3%[10.9 µM]	5%
O=C(COc1ccccc1C(=O)c1cnn(-c2ccccc2)c1)Nc1ccccc1	/	?	/	/	11µM*
Cc1ccc(S(=O)(=O)Cc2nc(-c3ccc(C(=O)NCc4ccccc4)cc3)oc2C)cc1	-2%	-22%	/	-19%[10.9 µM]	-1%
Cc1ccc(NC2=C/C(=N\S(=O)(=O)c3cccs3)c3ccccc3C2=O)c(C)c1	/	7.1µM*	/	/	3.2µM*
COc1ccccc1CNC(=O)CSc1nc(=O)[nH]c2c1CCC2	?	14%	/	-13%[10.9 µM]	-8%
CCOC(=O)N1CCN(C(=O)c2ccc3c(c2)N(Cc2ccccc2F)C(=O)c2ccccc2S3(=O)=O)CC1	0%	-13%	/	6%[10.9 µM]	13%
Cn1c(CCN2CCOCC2)nc2cc(NC(=O)COc3ccc(Cl)cc3)ccc21	-2%	6%	4%	-4%	-6%
CC(C)OCCCn1c(=O)c2ccccc2n2c(-c3ccccc3)nnc12	3%	25%	/	23%[10.9 µM]	8%
N#Cc1cc(C(=O)c2ccccc2OCC(=O)Nc2ccccc2)cn(C2CCCCC2)c1=O	/	2%	/	/	-2%
CCC(Sc1nnc(C)n2c1cc1occc12)C(=O)Nc1ccccc1OC (stereo not given)	?	?	/	11%[10.9 µM]	-7%
O=C(Nc1ccc2c(c1)OCO2)c1ccncc1	-2%	-5%	-5%	-61%	-6%
COc1ccc(-c2nc3ccccc3n2Cc2ccc(C(C)C)cc2)cc1	?	18µM*	/	-16%[10.9 µM]	28%
Cc1ccc(NC(=O)CN2C=NS(=O)(=O)c3ccccc32)cc1	0%	21%	/	-5%[10.9 µM]	-3%
Cc1ccc2nc(-c3ccc(NC(=O)C(F)(F)F)cc3)sc2c1	3%	1.6µM*	/	-61%[10.9 µM]	3.2µM*
Cc1ccc(NC(=O)N2CC3CCCN3c3ccccc32)cc1C (stereo not given)	?	-11%	/	-9%[10.9 µM]	?
Cc1ccc(NC(=O)c2nc(S(=O)(=O)Cc3ccc(F)cc3)ncc2Cl)cc1C	?	2.5µM*	/	-40%[10.9 µM]	16µM*
CC(C)c1ccc2c(c1)CC[C@H]1[C@](C)(CN)CCC[C@]21C	/	16µM*	/	-74%	?
O=C(O)CCCNc1cc(N2CCC3(CC2)OCCO3)c2noc3c2c1C(=O)c1ccccc1-3	?	?	25µM*	-27%	?
C[C@@H](COc1ccc(/C=C\c2ccccc2)cc1)[N+](C)(C)C	-23%	-11%	-4%	/	32%
Clc1ccc(CSc2nc3ncccc3[nH]2)cc1	-2%	10µM*	/	-28%[10.9 µM]	13µM*
COCCNC(=O)c1ccc(-n2c(=O)c(=O)[nH]c3ccccc32)cc1	/	9%	/	/	8%
CCOc1ccc(OCc2cccc(C(=O)N3CCCC3)c2)cc1	9%	?	13µM*	-26%	?
COc1ccc(NC(=O)C2CCCN(c3nnc(C)c4c(C)n(-c5ccccc5)nc34)C2)cc1Cl (stereo not given)	?	10µM*	/	-15%[10.9 µM]	?
SMILES	IkB signaling	p53ts 39C tox	FLuc inh	Imprint erasure	p53ts 32C tox
CC(C)=CC(=O)Nc1ccccc1C(N)=O	0%	16%	1%	-8%	5%
O=C(/C=C\Nc1ccccn1)c1ccc(Cl)cc1	?	13µM*	1.3µM*	-85%	7.9µM*
CN(C)c1ccc(-c2nc(-n3ccnc3)c3ccccc3n2)cc1	-1%[11.4 µM]	13µM*	?	-79%	10µM*
COc1ccccc1C(=O)Nc1ccc2c(c1)OCO2	2%	?	25µM*	-63%	?
CCOC(=O)c1ccc(NC(=O)c2nc(S(=O)(=O)Cc3ccccc3)ncc2Cl)cc1	-2%	13µM*	/	-40%[10.9 µM]	-11%
COc1cccc(CNC(=O)CN2N=C(c3ccc(C)cc3)CCC2=O)c1	1%	-14%	/	9%[10.9 µM]	10%
Nc1ccc2oc(CCc3ccccc3)nc2c1	?	-27%	-28%	-62%	-23%

Source: PubChem
